Data published in PubChem BioAssay (NCATS).
Results filed as inconclusive are left out. Active and inactive are the calls of the source. Calls follow the shape of the dose curve; as a rule, active = well fitted curve in the direction sought with a large enough effect; inconclusive = small, poorly fitted or top-dose-only effect, or another doubt; inactive = no such curve, though single readings can be large; an effect the other way counts as inactive or inconclusive. Where a SMILES comes first, the peptide text is derived from it.

Experiments:
[1] = system: NIH3T3; assay: qHTS assay to identify novel small-molecules to repurpose for Merkel cell carcinoma treatment (AID 1296009); details: MCC and control cell lines, CellTiter-Glo viability, 72 h; at 44.8 µM (top of the series) unless noted; also: nearly all actives have a fitted effect of over 60% in size
Procedure, shortened: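 Luminescence from CellTiter-Glo, read 10 min after addition at room temperature, reported viability following a 72 hr, 37 degree celsius treatment with NPC or MIPE compounds in titration; values normalized to plate controls.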

[2] = system: C33A; assay: Primary qHTS to identify gynecologic anti-cancer compounds using libraries of approved drugs and bioactive compounds (AID 1345084); details: Gynecologic cancer cell panel viability, ATPlite luminescence, 48 h; series mostly up to 57.5 µM; also: % is scaled to controls: 0 for no effect and ±100 for the full control effect; nearly all actives have a fitted effect of over 55% in size
Procedure, shortened: (§1)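 ATP-based viability (ATPlite), 1,000 cells/well, 16 h pre-incubation, 48 h compound at 37 C, 5% CO2, 15 min RT before read.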

[3] = system: CAOV3; assay: as above; details: Gynecologic cancer cell panel viability, ATPlite luminescence, 48 h; series mostly up to 57.5 µM
Procedure, shortened: as §1

[4] = system: CASKI; assay: as above; details: Gynecologic cancer cell panel viability, ATPlite luminescence, 48 h; series mostly up to 57.5 µM
Procedure, shortened: as §1

[5] = system: Es-2; assay: as above; details: Gynecologic cancer cell panel viability, ATPlite luminescence, 48 h; series mostly up to 57.5 µM
Procedure, shortened: as §1

[6] = system: HeLa; assay: as above; details: Gynecologic cancer cell panel viability, ATPlite luminescence, 48 h; series mostly up to 57.5 µM
Procedure, shortened: as §1

[7] = system: Hek293T; assay: as above; details: Gynecologic cancer cell panel viability, ATPlite luminescence, 48 h, control line for the selectivity index; series mostly up to 57.5 µM
Procedure, shortened: as §1

[8] = system: JEG-3; assay: as above; details: Gynecologic cancer cell panel viability, ATPlite luminescence, 48 h; series mostly up to 57.5 µM
Procedure, shortened: as §1

COc1cc(-c2cccc(O)c2)cc2c1OCO2
inactive: outcome [1] | Potency [2] | Potency [3] | Potency [4] | Potency [5] | Potency [6] | Potency [7] | Potency [8]

CC1(C)CC2C(O)C3=C(CC(C)(O)C2C1)C(=O)OC3O (stereo not drawn)
inactive: outcome [1] | Potency [2] | Potency [3] | Potency [4] | Potency [5] | Potency [6] | Potency [7] | Potency [8]

CC(=O)O[C@@]1(C)C[C@@H](O)[C@]2(O)C=CO[C@@H](O[C@@H]3O[C@H](CO)[C@@H](O)[C@H](O)[C@H]3O)[C@@H]21
inactive: outcome [1] inactive [at 17.4 µM] | Potency [2] | Potency [3] | Potency [4] | Potency [5] | Potency [6] | Potency [7] | Potency [8]

COc1cc(/C=C/C(=O)OC(C)(C)C(OC2OC(CO)C(O)C(O)C2O)C(=O)OCc2ccc(OC3OC(CO)C(O)C(O)C3O)cc2)ccc1O (stereo not drawn)
inactive: outcome [1] inactive [at 17.4 µM] | Potency [2] | Potency [3] | Potency [4] | Potency [5] | Potency [6] | Potency [7] | Potency [8]

CCS(=O)(=O)N1CCC([C@@H](C)n2c(C)c(C(=O)NCc3c(OC)cc(C)[nH]c3=O)c3ccccc32)CC1
inactive: outcome [1] | Potency [2] | Potency [3] | Potency [4] | Potency [5] | Potency [6] | Potency [7] | Potency [8]

C=C1CCC2C(C)(COC3OC(COC(=O)CC(=O)O)C(O)C(O)C3O)CCCC2(C)C1CCC1=CCOC1=O (stereo not drawn)
inactive: outcome [1] inactive [at 17.4 µM] | Potency [2] | Potency [3] | Potency [4] | Potency [5] | Potency [6] | Potency [7] | Potency [8]

CC1=CCC2C(C)(CO)CCCC2(C)C1CC12OC1C(O)C(CO)=CC2O (stereo not drawn)
inactive: outcome [1] | Potency [2] | Potency [3] | Potency [4] | Potency [5] | Potency [6] | Potency [7] | Potency [8]

COc1ccc2c(c1)O[C@H](O[C@@H]1O[C@H](CO)[C@@H](O)[C@H](O)[C@H]1O)C(=O)N2
inactive: outcome [1] | Potency [2] | Potency [3] | Potency [4] | Potency [5] | Potency [6] | Potency [7] | Potency [8]

C[C@@H](O)[C@H](N)C(=O)N1CCC[C@H]1C(=O)N1CCC[C@H]1C(=O)N[C@H](C(N)=O)[C@@H](C)O (H-TPPT-NH2)
inactive: outcome [1] inactive [at 9.27 µM] | activity change, negative = cytotoxicity [2] 10.5% [at 11.6 µM] | activity change, negative = cytotoxicity [3] 3.79% [at 11.6 µM] | activity change, negative = cytotoxicity [4] 7.08% [at 11.6 µM] | activity change, negative = cytotoxicity [5] -3.74% [at 11.6 µM] | activity change, negative = cytotoxicity [6] 8.64% [at 11.6 µM] | activity change, negative = cytotoxicity [7] 17.1% [at 11.6 µM] | activity change, negative = cytotoxicity [8] -0.985% [at 11.6 µM]

C=C(C)[C@@H]1CC[C@](C)(O)[C@@H](OC(=O)c2ccccc2)C1
inactive: outcome [1] | Potency [2] | Potency [3] | Potency [4] | Potency [5] | Potency [6] | Potency [7] | Potency [8]

Cc1nnc(C(C)C)n1C1CC2CCC(C1)N2CC[C@H](NC(=O)C1CCC(F)(F)CC1)c1ccccc1 (stereo partly drawn)
inactive: outcome [1] | Potency [2] | Potency [3] | Potency [4] | Potency [5] | Potency [6] | Potency [7] | Potency [8]

COC(=O)[C@@H]1C2CC3c4[nH]c5ccccc5c4CCN3CC2CC[C@@H]1O (stereo partly drawn)
inactive: outcome [1] | Potency [2] | Potency [3] | Potency [4] | Potency [5] | Potency [6] | Potency [7] | Potency [8]

CC1=CC(=O)CC(C)(C)C1CCC(C)OC1OC(COC(=O)c2cc(O)c(O)c(O)c2)C(O)C(O)C1O (stereo not drawn)
inactive: outcome [1] inactive [at 17.4 µM] | Potency [2] | Potency [3] | Potency [4] | Potency [5] | Potency [6] | Potency [7] | Potency [8]

CC1CCC2(O1)C(C)(C)CC(O[C@@H]1O[C@H](CO[C@@H]3OC[C@](O)(CO)[C@H]3O)[C@@H](O)[C@H](O)[C@H]1O)CC2(C)O (stereo partly drawn)
inactive: outcome [1] inactive [at 17.4 µM] | Potency [2] | Potency [3] | Potency [4] | Potency [5] | Potency [6] | Potency [7] | Potency [8]

Cc1ncc([N+](=O)[O-])n1CC(O)CN1CCOCC1 (stereo not drawn)
inactive: outcome [1] | Potency [2] | Potency [3] | Potency [4] | Potency [5] | Potency [6] | Potency [7] | Potency [8]

CC(C)=CC/C=C(/C)[C@H]1CC[C@]2(C)[C@@H]1[C@H](O)CC1[C@@]3(C)CC[C@H](O)C(C)(C)[C@@H]3[C@@H](O[C@@H]3O[C@H](CO)[C@@H](O)[C@H](O)[C@H]3O[C@@H]3O[C@@H](C)[C@H](O)[C@@H](O)[C@H]3O)C[C@]12C (stereo partly drawn)
inactive: outcome [1] inactive [at 17.4 µM] | Potency [2] | Potency [3] | Potency [4] | Potency [5] | Potency [6] | Potency [7] | Potency [8]
